Shiga toxin inh = A qHTS for Small Molecule Inhibitors of Shiga Toxin; AID 2315, 2010; actives 9.2% (n = 290,000); Vero cells, Shiga toxin protein synthesis inhibition reporter; inhibition, % at 38.7 µM; in the data active = inhibition mostly above about 28%, no sharp cut-off; inactive = mostly below about 43%; also: 0% is about no effect
CHX counter = Cycloheximide Counterscreen for Small Molecule Inhibitors of Shiga Toxin. cell reporter, cycloheximide protein synthesis inhibition counterscreen. AID 2314, 2010. actives 12% (n = 300,000). max response, %; in the data active = max response mostly above about 13%, no sharp cut-off; inactive = mostly below about 14%; also: read at 38.3 µM for the half of the compounds with a filed dose; 0% is about no effect
FMDV inh = High Throughput Screening for Foot and Mouth Disease Virus Antivirals; FMDV antiviral cell-based qHTS; Potency, µM (top dose mostly 57.9 µM), for inactives: top-dose activity change, negative = inhibition, hits mostly inhibitors; actives 1.2% (n = 410,000); AID 1159524, 2015; calls by dose curve; tested in HEK293T cells; also: read-out not given here; potency is read from the fitted curve at half-maximal effect; % is scaled to controls: 0 for no effect and ±100 for the full control effect; nearly all actives have a fitted effect of over 45% in size
Sm TGR block = qHTS Assay for the Inhibitors of Schistosoma Mansoni Peroxiredoxins | Schistosoma mansoni thioredoxin glutathione reductase (TGR), Q962Y6 | purified TGR, DTNB reduction, TNB absorbance 405 nm | Potency, µM (doses to about 114 µM), for inactives: at the highest dose activity change, negative = inhibition, hits mostly inhibitors | actives 3% (n = 360,000) | AID 485364, 2010; active = well fitted inhibition curve with a large enough effect; inconclusive = small, poorly fitted or top-dose-only effect; inactive = no such curve, though single readings can be large or run the other way; also: potency is read from the fitted curve at half-maximal effect; % is scaled to controls: 0 for no effect and ±100 for the full control effect; nearly all actives have a fitted effect of over 60% in size
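TGR 20 nM + NADPH 100 uM (dispensed conc.), cpd preinc 15 min RT; start with NADPH (500 uM addition) then DTNB (15 mM addition). Kinetic TNB absorbance, 405 nm filter. Four-parameter Hill fit across titration.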
Starred values were filed as active, the others as inactive; ? = inconclusive; nt = no result given; ! = a repeat was not active; [ ] = remark or other dose. Most compounds without a hit are left out; they make up all but 12% or so of the library.

SMILES	Shiga toxin inh	CHX counter	FMDV inh	Sm TGR block
CCC(=O)Nc1nnc(/C=C/c2ccccc2)s1	49.4*	44.2*	8.6%	6.9%
O=C1CN(C(=O)/C=C/c2cccc(Cl)c2)c2ccccc2N1	-10.4	-3.2	-11.3%	8.9%
COc1ccc2nc(SCC(=O)NCc3ccccc3)[nH]c2c1	-6.5	0.2	2.9%	-23.3%
Cc1ccc(CNC(=O)NC2COc3ccccc3C2)cc1 (stereo not given)	nt	nt	-10.2%	7.9%
CCc1ccc(NC(=O)C(=S)NC2CCCCC2)cc1	57.4*	23.1*	32.7%	18.1%
Cc1nc2ccc(NC(=O)c3cccc(S(=O)(=O)N(C)c4ccccc4)c3)cc2s1	-3.2	-3.4	25.1µM*	0.1%
O=C(CN1CCN(S(=O)(=O)c2cc(Cl)ccc2Cl)CC1)Nc1cccc(F)c1	nt	nt	-21.3%	?
COc1ccc(-c2nc3ccc(NS(=O)(=O)c4ccc(Cl)cc4)cc3o2)cc1	nt	nt	20.6%	2.7%
CC1=C(C(=O)N2CCCCC2)C(c2ccc(Cl)cc2)n2c(nc3ccccc32)N1 (stereo not given)	nt	nt	0.0%	4.5%
Cc1cccc(CC(C)NC(=O)c2cc(COc3ccc(C)c(C)c3)on2)n1 (stereo not given)	97.8*	77.1*	6.9%	12.6%
CCN(CC)CCNC(=O)C(Cl)=C1C(Cl)=C(Cl)C(Cl)=C1Cl	nt	nt	22.4µM*	nt
Cc1cc(CNC(=O)Nc2ccc3c(c2)OCO3)nn1C	60.7*	26.9*	53.7%	13.6%
C=CCn1c(SCc2nc3sc(C(=O)O)c(C)c3c(=O)[nH]2)nnc1-c1ccccc1	-6.9	5.3	1.0%	-0.6%
COC(=O)Nc1ccc(OCC(=O)N2CCOCC2)cc1	8.9	-1.5	-3.0%	-3.6%
O=C(CSc1cccc[n+]1[O-])c1cc(Cl)ccc1Cl	78.0*	28.4*	32.5%	8.5%
Cc1oc(-c2ccccc2F)nc1CS(=O)(=O)CC(=O)N1CCN(c2cccc(C(F)(F)F)c2)CC1	nt	nt	35.5µM*	-7.7%
COc1ccc(N(C(=O)c2ccc(Cl)cc2)S(=O)(=O)c2ccc(C)cc2)cc1	nt	nt	-18.7%	-3.4%
CCC(=O)Nc1ccc(NC(=O)c2cc3ccccc3o2)cc1	82.6*	69.6*	-28.0%	-2.2%
Cc1ccc(CCNCc2c(C(=O)O)c(C)n(-c3ccccc3)c2C)cc1	-9.7	6.5	-14.9%	?
Clc1ccc2c(c1)CCc1cccnc1C2=C1CCNCC1	-10.6	-5.7	-10.4%	44.7µM*!
COc1ccc(-n2ncc3c(NCC(C)C)ncnc32)cc1	18.9	14.7	-29.6%	-9.5%
COc1ccc(-c2nc(CSCC(=O)N3CCN(c4ccccc4F)CC3)c(C)o2)cc1	nt	nt	31.6µM*	0.7%
CCc1nc2cc(C(=O)N3CCC[C@H]3C(=O)OC)cc(NC(=O)c3ccccc3OC)c2n1C	nt	nt	-1.1%	nt
CN(CC(=O)NCc1ccccc1Cl)S(=O)(=O)c1ccc2c(c1)c(=O)n(C)c(=O)n2C	nt	nt	7.0%	-4.3%
CCc1cccc(NC(=O)CN(C)S(=O)(=O)c2cccs2)c1	71.2*	23.9*	1.1%	-0.5%
SMILES	Shiga toxin inh	CHX counter	FMDV inh	Sm TGR block
Cc1ccc(NC(=O)c2c(C)oc3ncn(CC(C)C)c(=O)c23)nc1	nt	nt	-1.1%	-11.6%
Cc1ccc(NC(=O)c2ccc(NC(=O)C3CCCCC3C(=O)O)cc2)cc1 (stereo not given)	75.2*	29.7*	-17.6%	-13.0%
CC(NC(=O)CCc1nnc(-c2ccc(-c3ccccc3)cc2)o1)c1nccs1 (stereo not given)	36.3	14.3*	-8.0%	1.5%[57.1 µM]
COC(=O)c1ccc2c(=O)[nH]c(CN3c4ccccc4CC3C)nc2c1 (stereo not given)	-7.5	-1.8	0.8%	7.08µM*
Cn1cccc1/C=C1\CCc2ccccc2C1=O	42.5	10.8	?	5.4%
CCc1ccc(CNc2ccc(O)cc2)cc1	13.9	8.8	-1.6%	22.4µM*
O=C(COc1ccc2ccccc2c1)N1CCNCC1	52.4*	12.3*	34.3%	-19.9%
O=C(/C=C/c1ccccc1)N1CCN(C(=O)c2ccco2)CC1	10.0	0.6	0.0%	9.8%
COc1ccc(NC(=O)c2c(-c3ccc(C)cc3)nnc3ccccc23)cc1OC	nt	nt	32.9%	0.8%
CC1(C)CC(=O)C(C=NCCN2CCN(C(=O)Cc3ccccc3)CC2)=C(O)C1	-11.0	-0.6	3.3%	4.7%[11.4 µM]
COc1cc(OC)cc(C(=O)N2CCN(C(=O)COc3ccccc3)CC2)c1	nt	nt	-10.4%	10.5%
COCCNC(=O)CCn1c(=O)c2cc(OC)c(OC)cc2n(CC(=O)Nc2ccc(F)c(Cl)c2)c1=O	nt	nt	-10.7%	-4.0%
O=C(CSc1ccc(F)cc1)NC1CCCCC1	70.6*	35.6*	76.6%	-20.4%
COc1cc2c(cc1OC)n(CC(=O)c1cccc(Cl)c1)c(=O)n1nc(CCn3nc(C)cc3C)nc21	nt	nt	-7.3%	0.2%
CN(C)C(=O)N1CCCC(C(=O)NCCc2ccccc2)C1 (stereo not given)	95.1*	26.0*	0.0%	-20.4%
CCOC(=O)CNC(=O)c1cnn2cccnc12	50.8	41.7*	20.4%	5.9%
O=C(NC(=S)Nc1ccccc1)C1CCCCC1	-14.2	-0.9	40.3%	-14.7%
Cc1ccc(NC(=O)c2ccc(S(=O)(=O)N3CCOCC3)cc2)cc1	41.8	29.2*	12.4%	2.2%

Bioassay records: PubChem BioAssay, National Center for Advancing Translational Sciences (NCATS)
